# HPGD inh: qHTS Assay for Inhibitors of HPGD (15-Hydroxyprostaglandin Dehydrogenase) | purified HPGD, NADH fluorescence kinetic, PGE2 substrate | Potency, µM, for the others: top-dose activity change, negative = inhibition, most hits filed as inhibitors | 4.3% of 150,000 active | AID 894, 2007; further: potency means the concentration at half of the fitted maximal effect
# Target sequence (P15428 whole entry, looked up): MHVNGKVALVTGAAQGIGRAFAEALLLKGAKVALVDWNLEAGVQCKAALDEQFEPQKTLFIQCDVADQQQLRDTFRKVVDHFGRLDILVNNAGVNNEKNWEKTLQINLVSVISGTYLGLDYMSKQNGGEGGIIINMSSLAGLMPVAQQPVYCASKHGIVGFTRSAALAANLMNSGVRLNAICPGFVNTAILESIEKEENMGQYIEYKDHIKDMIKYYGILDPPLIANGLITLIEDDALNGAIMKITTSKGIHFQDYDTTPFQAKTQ
#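 NADH formation kinetics: reaction with 30 uM PGE2 and 1 mM NAD+ (final), 20 nM enzyme, Tris-HCl pH 8 with Tween 20, after 15 min compound preincubation at room temperature. Fluorescence change, last versus first of five reads.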
# PNC inhibitor: High Content Assay for Compounds that inhibit the Assembly of the Perinucleolar Compartment; PC3M PTB-GFP, PNC prevalence imaging, 16 h; hits give low values; activity change (PNC), negative = inhibition, % at 10 µM; 3.1% of 140,000 active; AID 2417, 2010;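 active means readout at or below -70, meaning at least 70% loss of cells showing the perinucleolar compartment, a nuclear body marking cancer cells; inconclusive means readout between -30 and a set limit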;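 further: plate controls were DMSO wells for no effect and camptothecin positive control wells for full effect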
#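 Compounds are pinned in duplicate onto adhered PC3M cells stably expressing GFP-tagged PTB and incubated 16 h at 37 C. Cells are then fixed, nuclei stained with Hoechst, and PNC-positive cells counted.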
# ALDH1A1 inh: qHTS Assay for Inhibitors of Aldehyde Dehydrogenase 1 (ALDH1A1); Purified ALDH1A1, NADH fluorescence, propionaldehyde substrate; Potency, µM (titrated, usually from 75.3 µM), for inactives: top-dose activity, negative = inhibition, usual class: inhibitors; 7.3% of 220,000 active; Aldehyde dehydrogenase 1A1 (Homo sapiens), P00352; AID 1030, 2008;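 further: potency means the concentration at half of the fitted maximal effect; plate controls were no enzyme wells and a reference inhibitor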
# Active calls of the source: *; ? = inconclusive; / = no result given; ! = not confirmed by another sample; [ ] = remark or other dose. Hits are enriched below; roughly 11% of the tested compounds scored in any of these assays. Unless noted, the call rests on the fitted dose curve; in most records, active means well fitted inhibition curve with a large enough effect (not every such curve was filed as active); inconclusive means small, poorly fitted or top-dose-only effect, or another doubt; inactive means no such curve, though single readings can be large or run the other way. Unless noted, on the % scale 0 is the no-effect control and ±100 the full control effect.
SMILES,HPGD inh,PNC inhibitor,ALDH1A1 inh
Cc1ccc(-n2nnc3c(=O)n(Cc4ccccc4C)cnc32)cc1,-9%,-22,9%
Cc1c(Cl)cccc1NC(=O)CSc1nc2c(c(=O)[nH]1)CCCC2,-14%,5,5%
O=C(NCc1ccccc1)C1CC(=O)N(c2ccc(OCC(=O)N3CCCC3)cc2)C1 (configuration not stated),-12%,65,10%
CCCCn1c(SCC(=O)c2ccc(OC)cc2OC)nc2cc(S(N)(=O)=O)ccc21,-7%,?,7.1µM*
CCC(=O)c1ccc(OCc2ccc(C(=O)OC)o2)c(OC)c1,22µM*,?,?
CSc1c(CC(=O)Nc2ccccc2C(F)(F)F)n(Cc2ccccc2)c2ccccc12,-7%,-106*,0%
CN1CCO[C@H](c2ccccc2)c2ccccc2C1,0%,/,10%[20.9 µM]
Nc1nc(-c2cccc(NS(=O)(=O)c3ccccc3)c2)cs1,11µM*,11,7.9µM*
CC1=C([N+](=O)[O-])C(c2ccccc2)C2=C(N1)c1ccccc1C2=O (configuration not stated),22µM*,?,?
C#CCOCCOCCOCCNc1nc(N2CCN(C(=O)[C@H]([C@@H](C)CC)n3cc([C@@H](N)CC(C)C)nn3)CC2)nc(N2CCN(C(=O)[C@H](CCCCN)n3cc([C@@H](N)CO)nn3)CC2)n1,/,/,-3%
C/C(N)=C(/C#N)C(=O)CSc1nncn1-c1ccccc1,/,/,19%
Cc1ccc(NCCC(=O)c2cccs2)cc1C,/,/,1.6µM*
CCNc1ccc(C(=O)OCC(=O)c2cc(C)n(Cc3ccc4c(c3)OCO4)c2C)cc1[N+](=O)[O-],-8%,46,5%
O=C(NC(=S)NCc1ccccc1)c1ccc2c(c1)OCO2,-15%,18,?
O=C(CSc1ncccn1)N/N=C/c1ccccc1[N+](=O)[O-],/,/,-11%
CCN1C(=O)c2ccccc2S(=O)c2ccc(C(=O)NC3CC3)cc21 (configuration not stated),-13%,3,-2%
CCOc1ccc(NS(=O)(=O)c2ccc(C)c(C(=O)O)c2)cc1,-3%,/,9%
CC(C)CNC(=O)[C@H](Cc1ccccc1)NC(=O)c1ccco1,-7%,-11,40µM*
CC(C)(CC(=O)O)CC(=O)NCc1c(Cl)cccc1Oc1ccccc1,/,/,13%
CC(/C=C/C(=O)NO)=C\[C@@H](C)C(=O)c1ccc(N(C)C)cc1,-22%,/,28µM*!
Cc1ccccc1-c1cc(C(=O)Nc2sc(C)c(C)c2C(N)=O)c2ccccc2n1,32µM*,0,?
COc1cccc(-n2cnc3sc(C)c(C)c3c2=O)c1,-6%,?,-4%
COC(=O)NC(c1ccc(Cl)cc1)C(C(C)=O)C(=O)OC (configuration not stated),/,/,13%[13.5 µM]
CN(C)c1ccc(C2N3CC4(C)CN2CC(C)(C3)C4O)cc1 (configuration not stated),-24%,2,0.89µM*
CCN(CC)S(=O)(=O)c1ccc2c(c1)nc(SCC(=O)N1CCCCCC1)n2-c1ccc(OC)cc1,-11%,-6,-2%
SMILES,HPGD inh,PNC inhibitor,ALDH1A1 inh
CCCCNS(=O)(=O)c1ccc2nc(SCC(=O)Nc3cccc(F)c3)[nH]c2c1,-3%,-98*,-15%
N#Cc1nc(Cc2ccccc2)oc1NCc1ccccc1,14µM*,221,-3%
c1cncc(-c2cc(-n3ccnc3)ncn2)c1,/,/,-12%
Cc1nn(-c2ccccc2)c2nc3c(cc12)C(=O)CCC3,?,-23,-4%
c1cnc(N2CCN(c3cnccn3)CC2)nc1,/,/,14%
Nc1ccccc1C(=O)N(Cc1ccccc1)Cc1ccccc1,-20%,-100*,0%
CC(=O)N(CCCCN1C(=O)c2ccccc2C1=O)c1ccc(C)cc1,-12%,25,0%
O=C(CSC(=S)N1CCCCC1)N1N=CCC1c1ccccc1 (configuration not stated),-15%,?,?
CCc1ccc(NC(=O)Cn2cccc2)cc1,/,/,-10%
Cn1nc(C(C)(C)C)cc1NC(=O)Nc1cc(Cl)cc(Cl)c1,/,/,8%
CCCNC(=O)NS(=O)(=O)c1ccc(Cl)cc1,-6%,20,-5%
O=S1(=O)NC(=NCCc2ccccn2)c2ccccc21,/,/,23%
O=C(CN(Cc1ccc2c(c1)OCO2)C(=O)CNS(=O)(=O)c1ccccc1)NCc1ccco1,-9%,-27,4.5µM*
O=C(CCOc1ccccc1F)N1CCN(c2ccccc2O)CC1,/,/,-6%
COc1ccc(C(=O)NN2C(=O)C3C4C=CC(O4)C3C2=O)cc1 (configuration not stated),4%,0,7.9µM*
COC(=O)CCCCCCCCCCN1CCCCC1,-4%,21,-2%
COc1ccc(Cn2cnc3c(N)c(C)c(C)cc32)cc1,/,/,-5%
CCNc1ccc(Br)cc(C(=O)/C=C/c2ccc(Cl)cc2)c1=O,?,40,25µM*
CC(C)CN1CCC2(CC1)CCN(C(=O)c1cc(C(F)(F)F)cc(C(F)(F)F)c1)CC2,-8%,/,1%
CCOc1ccc(NS(=O)(=O)c2cc(NC(=O)CCC(=O)c3cccs3)ccc2Cl)cc1,/,/,-8%
CC(C)c1[nH]nc2c1C(c1ccc(OC(=O)c3ccco3)cc1)C(C#N)=C(N)O2 (configuration not stated),-19%,13,25µM*
O=C(O)/C=C/C(=O)Nc1ccc(O)cc1,/,/,-3%
CC12C=C(/C=C/CCc3ccco3)C(C)(C1)[C@H](CCc1ccco1)CC2=O (some centres not stated),-4%,/,?
COc1cccc(N2C(=O)C3CCCN3C2c2ccc(N(C)C)cc2)c1 (configuration not stated),-12%,-28,1µM*
CCOC(=O)c1cc(NC(=O)Nc2ccc(Br)cc2)c(C)nc1C,/,/,5%
SMILES,HPGD inh,PNC inhibitor,ALDH1A1 inh
Cc1cc(C)nc(NS(=O)(=O)c2ccc(N3C(=O)C4C5C=CC(C5)C4C3=O)cc2)n1 (configuration not stated),-1%,-28,6%
S=C(Nc1ccc2cn[nH]c2c1)Nc1ccc(Cl)cc1Cl,/,/,13µM*
CCN(CC)c1ccc(/C=C(/C#N)C(=O)NCc2ccccc2)o1,16µM*,-90*,2.8µM*
Cc1ccccc1Nc1nc(N)nc(CSc2nncn2C)n1,/,/,-4%
c1ccc2c(c1)nnn2CN1CCOCC1,1%,/,7%[13.5 µM]
CN(c1ccc(C(=O)NCc2ccncc2)cc1)S(C)(=O)=O,-14%,1,5%
COc1ccc(/C=N/NC(=O)c2csc(-n3nc(C)cc3C(F)(F)F)n2)cc1,-1%,-10,?
O=S(=O)(Nc1ccc2c(c1)OCCO2)c1cccs1,14µM*,38,-4%
